Data taken from PubChem BioAssay (NCI).
About 83,000 compounds went through this panel and 20% of them were active in at least one assay; those are over-represented in the sample as a whole.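 How to read the values: 0–100, growth inhibition (40 = 60% inhibited); 0, no net growth; -100 to 0, cell death (-40 = 40% of starting cells died; -100 = all dead).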 Calls of active or inactive are those of the source. Rule for the calls: active = growth percent below 10; inactive = the rest.

How the values were obtained:
Experiment in all cases: NCI-60 one-dose screen, 48 h (100 = growth as untreated, 0 = no growth, -100 = all killed)
Details in all cases: 10 µM unless noted
[1] = system: DU-145 prostate
[2] = system: K-562 leukemia
[3] = system: MALME-3M melanoma
[4] = system: MDA-MB-231 breast
[5] = system: RXF 393 renal
[6] = system: SF-268 CNS
[7] = system: SF-295 CNS
[8] = system: SF-539 CNS
[9] = system: UACC-257 melanoma
[10] = system: M14 melanoma
[11] = system: HCT-15 colon
[12] = system: HT29 colon
[13] = system: SNB-75 CNS
[14] = system: SNB-19 CNS
[15] = system: U251 CNS
[16] = system: PC-3 prostate
[17] = system: SK-MEL-5 melanoma
[18] = system: UACC-62 melanoma
[19] = system: LOX IMVI melanoma
[20] = system: SK-MEL-28 melanoma

Measured: growth

Cc1cc2nc(C(Cl)Cl)nc(-c3ccccc3)n2n1
inactive: [2] 66.4% | [3] 113% | [4] 62.7% | [6] 77.8% | [7] 55.7% | [8] 76.7% | [9] 93% | [10] 73.3% | [11] 41.2% | [12] 12.6% | [14] 62.7% | [15] 36% | [16] 65.1% | [17] 94.4% | [18] 88.9% | [19] 75.1% | [20] 85.1%
active: [1] -6.97% | [5] 9.08% | [13] -4.36%

CCOC(=O)C1=C(c2ccccc2)N=C2SC=C(c3cccc([N+](=O)[O-])c3)N2C1c1ccc(O)cc1 (stereo not given)
inactive: [1] 102% | [2] 112% | [3] 96.7% | [4] 93.2% | [5] 89.1% | [6] 94.3% | [7] 101% | [8] 98.8% | [9] 96.1% | [10] 101% | [11] 97.7% | [12] 105% | [13] 91.4% | [14] 97% | [15] 96.6% | [16] 94.8% | [17] 97.7% | [18] 92.7% | [19] 95.4% | [20] 104%

O=c1n(C2OC(CO)C(O)C2O)ccc2nccn12 (stereo not given)
inactive: [1] 107% | [2] 102% | [3] 112% | [4] 117% | [5] 162% | [6] 107% | [7] 108% | [8] 112% | [9] 100% | [10] 105% | [11] 105% | [12] 108% | [13] 95.5% | [14] 114% | [15] 99% | [16] 104% | [17] 114% | [18] 111% | [19] 111% | [20] 113%

Cc1nn(C)c2ncnc(Nc3ccccc3Br)c12
inactive: [1] 103% | [2] 97.1% | [3] 111% | [4] 85.2% | [5] 104% | [6] 99.2% | [7] 95.8% | [8] 99.9% | [9] 105% | [10] 101% | [11] 101% | [12] 97.7% | [13] 111% | [14] 101% | [15] 95.3% | [16] 102% | [17] 97.7% | [18] 93.3% | [19] 101% | [20] 102%

Cc1ccc(Nc2oc(-c3ccccc3)nc2[P+](c2ccccc2)(c2ccccc2)c2ccccc2)cc1
active: [1] -19.4% | [2] 0.645% | [3] -61.6% | [4] -83.5% | [5] -69.1% | [7] -85.5% | [8] -60.7% | [9] -42.5% | [10] -76.2% | [11] -34.4% | [12] -28.1% | [13] -2.21% | [14] 0.303% | [15] -58% | [16] -21.1% | [17] -99.7% | [18] -35.4% | [19] -100% | [20] 1.52%
inactive: [6] 10.6%

NCCCCCNc1noc(Cc2c[nH]c3cc(Br)ccc23)n1
active: [1] 2.36% | [5] -11.5% | [7] 7.26% | [8] -23% | [10] -26.3% | [12] 3.86% | [13] 0.268% | [16] 9.96% | [17] 9.74%
inactive: [2] 14.3% | [3] 13.5% | [4] 51.2% | [6] 54.1% | [9] 54.8% | [11] 35.7% | [14] 46.2% | [15] 11.7% | [18] 22.6% | [19] 34.9% | [20] 40.2%

CC(C)c1nc(N(C)S(C)(=O)=O)nc(-c2ccc(F)cc2)c1/C=C/C(=O)C[C@@H](O)CC(=O)O
inactive: [1] 102% | [2] 90.9% | [3] 109% | [4] 110% | [5] 124% | [6] 98.5% | [7] 103% | [8] 104% | [9] 95.6% | [10] 102% | [11] 108% | [12] 85.6% | [13] 91.4% | [14] 105% | [15] 105% | [16] 97.6% | [17] 105% | [18] 99.5% | [19] 101% | [20] 112%

CS(=O)(=O)c1ccc(/C(=N/NC(N)=S)c2ccc(F)cc2)cc1
inactive: [1] 108% | [2] 85.1% | [3] 104% | [4] 107% | [5] 85.1% | [6] 98.8% | [7] 106% | [8] 102% | [9] 102% | [10] 104% | [11] 98.4% | [12] 107% | [13] 93.1% | [14] 99.9% | [15] 107% | [16] 103% | [17] 102% | [18] 101% | [19] 101% | [20] 114%

Cc1cc(C)n(C(=O)CSc2nc3sc4c(c3c(=O)n2-c2ccccc2)CCCCC4)n1
inactive: [1] 106% | [2] 97.1% | [3] 107% | [4] 108% | [5] 99.9% | [6] 104% | [7] 101% | [8] 105% | [9] 96.7% | [10] 113% | [11] 103% | [12] 105% | [13] 89.6% | [14] 95.4% | [15] 97.4% | [16] 99% | [17] 93% | [18] 95.6% | [19] 98.9% | [20] 110%

O=C(/C=C/c1ccc(Cl)cc1)c1ccc(-n2cc(CN3CCN(c4cc5c(cc4F)c(=O)c(C(=O)O)cn5C4CC4)CC3)nn2)cc1
inactive: [1] 90.8% | [2] 67.5% | [3] 84.8% | [4] 88.1% | [5] 75% | [6] 77.3% | [7] 90.7% | [8] 92.8% | [9] 91.7% | [10] 88.7% | [11] 95.8% | [12] 78.2% | [13] 91.6% | [14] 84.1% | [15] 68.6% | [16] 89% | [17] 81.6% | [18] 74.6% | [19] 56.9% | [20] 85.4%

CCNc1nc(-c2ccc(Cl)c(OC)c2)c(-c2ccnc(NCCNS(=O)(=O)c3ccc(Cl)cc3)n2)s1
inactive: [1] 44.3% | [2] 18.3% | [3] 46.2% | [5] 18.9% | [6] 37% | [7] 17.2% | [8] 38.3% | [9] 50.4% | [10] 29.7% | [11] 16.7% | [13] 46.1% | [14] 34.2% | [15] 17.3% | [17] 13.5% | [18] 24.6% | [19] 13.9% | [20] 32.3%
active: [4] 0.973% | [12] 5.01% | [16] 9.83%

COC(=O)[C@H]1Cc2c([nH]c3ccccc23)[C@H](c2ccc3c(c2)OCO3)N1
inactive: [1] 101% | [2] 99.3% | [3] 99.8% | [4] 98.5% | [5] 109% | [6] 96.3% | [7] 99.8% | [8] 92.8% | [9] 107% | [10] 108% | [11] 100% | [12] 106% | [13] 74.8% | [14] 96.4% | [15] 96.8% | [16] 93.2% | [17] 101% | [18] 88.1% | [19] 93.6% | [20] 108%

Nc1ncc(-c2ccc3ncnc(N4CCc5cc(F)c(Cl)cc54)c3c2)cc1C(F)(F)F
inactive: [1] 33.5% | [2] 15% | [3] 13.6% | [4] 23.9% | [6] 34.1% | [7] 26% | [9] 48.2% | [10] 33.8% | [11] 17.9% | [12] 20.4% | [14] 46.1% | [15] 47.8% | [16] 25.2% | [17] 37.8% | [18] 20.4% | [19] 12.7% | [20] 38.3%
active: [5] -33.6% | [8] 8.36% | [13] -14.3%

CC(C)CCc1nc2ccc(NCc3ccc(OCCN4CCC(C)CC4)cc3)cc2[nH]1
inactive: [1] 89.4% | [2] 20.4% | [3] 32% | [4] 59.8% | [5] 61.6% | [6] 79.9% | [7] 90.4% | [8] 58% | [9] 96.3% | [10] 33.2% | [11] 67.4% | [12] 40.3% | [13] 90.8% | [14] 88.6% | [15] 71.6% | [16] 61.4% | [17] 84.9% | [18] 82.5% | [19] 59.6% | [20] 75.7%

CCOC(=O)c1cnc2sc(-c3ccc(OC)cc3)nc2c1Cl
inactive: [1] 96.3% | [2] 107% | [3] 76.3% | [4] 101% | [5] 101% | [6] 103% | [7] 105% | [8] 104% | [9] 101% | [10] 79.1% | [11] 92.9% | [12] 116% | [13] 94.7% | [14] 104% | [15] 103% | [16] 104% | [17] 84.2% | [18] 88.7% | [19] 86.8% | [20] 99%
